G9a block: G9a (human) methyltransferase inhibition | Q96KQ7 | G9a H3K9 monomethylation, AlphaScreen, 2 h | Potency, µM (titrated, usually from 102 µM), hits mostly inhibitors | 350,000 tested, 8.8% active; note: nearly all actives have a fitted effect of over 75% in size
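Compounds were preincubated with 20 nM G9a for 15 min, after which biotinylated H3K9 peptide (500 nM) and SAM (20 uM) started a 2 h room-temperature reaction. Monomethylated product was quantified by antibody-based AlphaScreen chemiluminescence.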
Mm-Cpn inhibitor: inhibitors of Methanococcus maripaludis chaperonin TRiC (MmCpn); purified Mm-Cpn ATPase, ADP Transcreener TR-FRET; Potency, µM (top dose mostly 76.9 µM), actives largely listed as inhibitors; 330,000 tested, 0.031% active; AID 504842; note: nearly all actives have a fitted effect of over 80% in size
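Reaction buffer contained 30 mM Tris pH 7.4, 100 mM KCl, 5 mM MgCl2 and 1 mM DTT. Mm-CPN (25 nM final) hydrolysed 10 uM ATP over 30 min at 37°C; ADP was read by HTRF.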
VDR inhibitor: inhibitors of human vitamin D receptor; Potency, µM, usual class: inhibitors; 400,000 tested, 0.93% active; VDR-SRC2-3 peptide fluorescence polarization, 2 h
Target sequence (P11473 whole entry, looked up): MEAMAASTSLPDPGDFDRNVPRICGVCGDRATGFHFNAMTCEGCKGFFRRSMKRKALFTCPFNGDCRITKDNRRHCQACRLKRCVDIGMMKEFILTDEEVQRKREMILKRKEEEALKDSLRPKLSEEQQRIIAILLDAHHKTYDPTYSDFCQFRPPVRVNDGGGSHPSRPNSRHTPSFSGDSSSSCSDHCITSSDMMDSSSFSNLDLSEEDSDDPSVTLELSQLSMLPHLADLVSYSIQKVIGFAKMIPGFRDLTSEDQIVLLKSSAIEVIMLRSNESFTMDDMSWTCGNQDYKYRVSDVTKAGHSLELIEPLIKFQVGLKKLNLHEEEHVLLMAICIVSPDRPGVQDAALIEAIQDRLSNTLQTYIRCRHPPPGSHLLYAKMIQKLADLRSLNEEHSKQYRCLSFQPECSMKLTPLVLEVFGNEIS
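The screen uses fluorescence polarization to detect compounds that interfere with recruitment of the SRC2-3 coactivator peptide to VDR; plates are read after 2 h at room temperature.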
Sfp PPTase inh: inhibitors of Bacillus subtilis Sfp phosphopantetheinyl transferase | Biochemical Sfp PPTase activity, qHTS | Q9F4F7 | 310,000 tested, 3.5% active | Potency, µM, actives largely listed as inhibitors | AID 1490;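 note: the enzyme is Sfp with the accession as filed and its product quenches rhodamine fluorescence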
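With Hepes-Na pH 7.6 buffer containing 10 mM MgCl2, Sfp (15 nM) modified BHQ-2-YbbR (12.5 uM) using rhodamine-CoA (5 uM). Two reads 30 minutes apart at 525/598 nm yielded each well's rate.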
CCT modulator: cytosolic chaperonin activity modulation; purified chaperonin ATPase assay, HTRF ADP detection, 30 min; activity change, % (test concentration not listed), hits read low; 360,000 tested, 0.3% active; AID 651819; in the data active = activity change below about -30%
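First, chaperonin was dispensed at 40 nM or 20 nM final depending on batch activity. Next, compounds were pinned at 76 uM and ATP added at 10 uM. After 30 min at 37 °C, ADP detection reagents ran 30 min at ambient temperature.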
PLK1 PBD inh: inhibitors of human PLK1 polo-box domain binding; 360,000 tested, 2.8% active; P53350; Potency, µM, usual class: inhibitors; Plk1 PBD binding of FITC phosphopeptide, fluorescence polarization; note: series mostly up to about 57 µM; nearly all actives have a fitted effect of over 65% in size
A number is an active result; - = inactive; ? = inconclusive; . = not tested or not shown; [ ] = another dose, or the depositor's remark. Sampled rows, rich in hits. Any-hit rate of the full collection: about 10%. Unless noted, calls come from the whole dose curve; as a rule, active = well fitted curve in the direction sought with a large enough effect; inconclusive = small, poorly fitted or top-dose-only effect, or another doubt; inactive = no such curve, though single readings can be large; an effect the other way counts as inactive or inconclusive.

SMILES	G9a block	Mm-Cpn inhibitor	VDR inhibitor	Sfp PPTase inh	CCT modulator	PLK1 PBD inh
Cc1noc(Cn2c(=O)c3ccccc3n(CC(=O)Nc3ccccc3C(F)(F)F)c2=O)n1	-	.	-	.	.	.
CC1=NN(Cc2ccccc2)C(=O)C1C(c1ccncc1)C(C#N)C#N (stereo unspecified)	.	-	-	?	-	?
CCCSC1=C(C#N)C(c2cccs2)C(C(=O)Nc2ccccc2)=C(C)N1 (stereo unspecified)	?	-	-	-	-	-
O=C(Oc1cccccc1=O)c1ccccc1	25.1µM	-	-	25.1µM	-	-
CC(=O)N1CC(C)Sc2ccc(S(=O)(=O)NC3CCCCC3C)cc21 (stereo unspecified)	-	-	-	-	-	30µM
CCOC(=O)COc1ccc2ccccc2c1/C=C/[N+](=O)[O-]	18µM	-	25µM	20µM	-	6µM
Cc1sc(NC(=O)c2cccs2)c(C(N)=O)c1C	4µM	-	-	40µM	-	21µM
COc1ccc(OC)c(-c2csc(N(CC3CCCO3)C(=O)C3CCCCC3)n2)c1 (stereo unspecified)	-	-	?	-	-	17µM
COc1cccc(C2=CC(c3ccccc3F)n3ncc(C(=O)Nc4ccc(C)cc4)c3N2)c1 (stereo unspecified)	?	.	-	.	.	.
c1cc2c(cc1C1CCCCC1)c1c3n2CCCNC3CCC1 (stereo unspecified)	18µM	-	-	32µM	-	-
CSc1ccc(CN2CCN(Cc3ccc([N+](=O)[O-])cc3)CC2)cc1	32µM	-	-	-	-	-
CS(=O)(=O)n1nc(OC(=O)c2cccc3ccccc23)cc1N	-[2.33 µM]	-	-	-	-	-
CC1=NN(c2ccc(S(=O)(=O)O)cc2C)C(=O)C1	25.1µM	-	-	-	-	?
CCOc1ccc(/C=C/c2nc(C#N)c(Nc3ccc(OCC)cc3)o2)cc1	-	.	-	.	.	.
COc1ccc(-c2cc(C(=O)Nc3cc(C)nn3-c3ccccc3)no2)cc1OC	-	-	-	-	-	37.7µM
Cc1nc(C)c(CCNS(=O)(=O)c2ccc(C)c(C)c2)s1	-	.	-	.	.	.
CCN(CC)C(=O)CCn1nc(-c2ccc(C)cc2)c2ccccc2c1=O	-[2.33 µM]	-	-	-	-	-
NC(=O)NC(=O)CC1S/C(=N/N=C2/NC(=O)CS2)NC1=O (stereo unspecified)	5µM	-	-	-	-	-
N#Cc1c(NC(=O)c2ccc(Cn3cc(Br)cn3)o2)sc2c1CCCCCC2	11.2µM	?	-	?	-	?
CC(C)(C)c1ccc(C(=O)NC(=S)NCc2ccco2)cc1	-	-	-	-	-	-
C/C(=N\OC(=O)c1ccc(Br)cc1)c1ccccn1	10µM	-	-	?	-	-
CC1=CN2C(=N)/C(=C/c3ccc(Sc4ccc(C)cc4)o3)C(=O)N=C2S1	25µM	-	-	-	-	-
COC(=O)c1sccc1S(=O)(=O)N(CC(=O)Nc1c(C)cccc1C)c1ccc(C)c(C)c1	-	.	-	.	.	.
Cc1cc(C)nc(NS(=O)(=O)c2ccc(NC(=O)CCC(=O)O)cc2)n1	.	.	-	.	-	-
O=C(O)c1cccc(NC(=S)NC(=O)c2ccc(-c3ccccc3)cc2)c1	35.5µM	-	-	-	-	-
SMILES	G9a block	Mm-Cpn inhibitor	VDR inhibitor	Sfp PPTase inh	CCT modulator	PLK1 PBD inh
N#Cc1ccccc1OCC(=O)N1CCN(c2ccccc2)CC1	-	.	-	.	.	.
CCOc1ccc(OCCC(=O)NNC(=O)c2nn(C)c(=O)c3ccccc23)cc1	?	-	-	-	-	-
CCN(CC)S(=O)(=O)c1cc(-c2onc(C)c2C)ccc1OC	-	.	-	.	.	.
COc1ccc(-c2nc(SCC(=O)NCCc3ccc(OC)c(OC)c3)n[nH]2)cc1	-	.	-	.	.	.
COc1cc2c(cc1OC)C1(Nc3c-2c(C)nn3-c2ccccc2)C(=O)Nc2ccccc21 (stereo unspecified)	71µM	-	-	-	-	-
c1ccc2sc(SSc3nc4ccccc4s3)nc2c1	?	.	-	56µM	.	.
O=C(c1cc2ccccc2o1)N1CCN(S(=O)(=O)c2cccs2)CC1	15.8µM	-	-	-	-	-

Screens: PubChem BioAssay, National Center for Advancing Translational Sciences (NCATS)
